Screening results as filed in PubChem BioAssay.
Sm TGR inh: S. mansoni TGR enzyme inhibition; Q962Y6; purified TGR, DTNB reduction, TNB absorbance 405 nm; Potency, µM (series often up to 114 µM), for inactives: at the highest dose activity change, negative = inhibition, actives largely listed as inhibitors; 3% of 360,000 active; AID 485364; further: on the % scale 0 is the no-effect control and ±100 the full control effect; nearly all actives have a fitted effect of over 60% in size
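TGR 20 nM + NADPH 100 uM (dispensed conc.), cpd preinc 15 min RT; start with NADPH (500 uM addition) then DTNB (15 mM addition). Kinetic TNB absorbance, 405 nm filter. Four-parameter Hill fit across titration.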
SARS PLP yeast: blocks SARS-CoV papain-like protease in a yeast assay | S. cerevisiae expressing SARS-CoV PLpro, growth rescue | Potency, µM (titrated, usually from 32.9 µM), for inactives: at the top dose activity, positive = growth rescue, hits mostly activators | 0.19% of 330,000 active | AID 485353; calls by dose curve; further: 0% is about no effect; nearly all actives have a fitted effect of over 55% in size
Pf growth 48h: P. falciparum growth inhibition at 48 hours (one generation) | 5.9% of 310,000 active | P. falciparum luciferase growth in erythrocytes, 48 h | Potency, µM (doses to about 28.7 µM), inactives show top-dose activity change, negative = inhibition, actives largely listed as inhibitors; further: on the % scale 0 is the no-effect control and ±100 the full control effect
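Luciferase-expressing P. falciparum in infected erythrocytes (2% hematocrit, 0.1% parasitemia final) in RPMI 1640/0.5% Albumax were exposed to compound for 48 hours at 37 C, 5% CO2; growth read as luminescence.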
Pf growth 96h: P. falciparum growth inhibition at 96 hours; 6.9% of 320,000 active; P. falciparum luciferase reporter growth, 96 h; AID 504834; Potency, µM (doses to about 28.7 µM), inactives show top-dose activity change, negative = inhibition, usual class: inhibitors; further: on the % scale 0 is the no-effect control and ±100 the full control effect
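Two parasite generations (96 h, 37 C, 5% CO2) of compound exposure in infected erythrocytes (0.05% parasitemia, 2% hematocrit). Luciferase-reporter P. falciparum; decreased luminescence indicates inhibited growth, aimed at apicoplast-acting delayed death.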
Numbers without * were called inactive; ? = inconclusive; · = no result shown; ! = not active in a repeat. A selection: hits, their analogues and other compounds. The true share with any hit is near 12%. Unless noted, the call rests on the fitted dose curve; in most records, active means well fitted curve in the direction sought with a large enough effect; inconclusive means small, poorly fitted or top-dose-only effect, or another doubt; inactive means no such curve, though single readings can be large; an effect the other way counts as inactive or inconclusive. Potency means the concentration at half of the fitted maximal effect.

SMILES	Sm TGR inh	SARS PLP yeast	Pf growth 48h	Pf growth 96h
CCOC(=O)c1ccc(NC(=O)CC2OCCN(CC)C2=O)cc1 (stereo unspecified)	25µM*	-36%	86%	·
Cc1cccc(N(C)S(=O)(=O)c2ccc(-c3cnc(C4CC4)o3)cc2)c1	-3%	-5%	0%	15µM*
CCN(CC)C(=O)Nc1cnc2ccccc2c1	0%	1%	50%	2.3µM*
CCC(COC)NCc1cn(-c2ccc(F)cc2F)nc1-c1ccccc1C (stereo unspecified)	-3%	0%	?	9%
COc1ccccc1CNS(=O)(=O)c1cc(C(=O)Nc2cccc(C(F)(F)F)c2)ccc1F	13%	·	·	·
CN=c1scc(-c2ccccc2F)n1/N=C/c1ccc(O)c(O)c1O	18µM*	-16%	?	-46%
CCOC(=O)c1cc2c(=O)n3ccccc3nc2n(CC(C)C)c1=NC(=O)COc1ccc(Cl)cc1	2%	·	·	·
COCCCNC(=O)c1cc2cc3cc(OC)ccc3nc2o1	-1%	-5%	10µM*	-21%
Cc1csc(=Nc2c(C)n(C)n(-c3ccccc3)c2=O)n1Cc1ccccc1	2%	0%	-13%	-10%
Cc1ccc(-n2nnc3ccccc3c2=O)cc1C	4%	-10%	220%	24%
COc1cc2nc(CN3CCN(S(=O)(=O)c4c(F)cccc4F)CC3)[nH]c(=O)c2cc1OC	1%	6%	10µM*	?
COc1cccc(OCc2nnc(SCC(=O)OC3CCCCC3)n2C)c1	1%	-1%	?	17%
CCn1c(=O)cc(SCC(=O)NCc2ccc(C)o2)c2ccccc21	0%	4%	·	12µM*
O=C(O)c1cc(-c2ccc(/C=C3\NC(=O)N(c4ccccc4)C3=O)o2)ccc1Cl	50µM*	1%	-7%	?
C[C@@H]1C=C(C(=O)N2CCN(Cc3ccc4c(c3)OCO4)CC2)O[C@H](OCCCCO)C1	-13%	0%	4%	29%
CN1C2CCC1CC(OC(=O)c1c[nH]c3ccccc13)C2 (stereo unspecified)	-2%	1%	12µM*!	?
NC(=O)c1ccsc1NC(=O)c1ccc(S(=O)(=O)N2CCCc3ccccc32)cc1	-8%	-31%	?	10µM*
Cc1nc(/C(N)=N/OC(=O)c2c(-c3ccccc3Cl)noc2C)cs1	-2%	-18%	?	10µM*
CNC(=S)N(CCc1c(C)[nH]c2ccccc12)Cc1cc(OC)c(OC)c(OC)c1	-4%	7%	?	?
CCn1cc(C(=O)NCCc2ccc(Cl)cc2)c(=O)c2cc(S(=O)(=O)N3CCC(C)CC3)ccc21	-1%	·	·	·
O=C(O)c1ccc(S(=O)(=O)N2CCCc3ccccc32)cc1	-9%	-1%	13%	-2%
C=CCn1c(=NC(=O)CN2C(=O)CCC2=O)sc2cc(S(N)(=O)=O)ccc21	-1%	4%	9%	17%
CSc1nc2c(cnn2-c2ccc(C)c(C)c2)c(=O)[nH]1	-28%	1%	·	?
Cc1cccc(NC(=O)N2CCC(NC(=O)C3CCCCC3)CC2)c1	-12%	2%	-9%	9%
COc1ccc(Cl)cc1C(=O)Nc1cccc2ncccc12	-12%	-2%	?	0.23µM*
SMILES	Sm TGR inh	SARS PLP yeast	Pf growth 48h	Pf growth 96h
CCC(C)Nc1nc2c(c(=O)[nH]c(=O)n2C)n1CCCc1ccccc1 (stereo unspecified)	6%	-6%	-8%	4.1µM*
COc1ccc(C2/C(=C(/O)c3ccc4c(c3)CC(C)O4)C(=O)C(=O)N2CCN2CCOCC2)cc1 (stereo unspecified)	-6%	-3%	1%	22%
CCOc1ccc(NC(=O)c2ccc3c(SCC(=O)O)c4c(nc3c2)CCCC4)cc1	-8%	-4%	-13%	0%
O=C(NNc1nc(-c2ccccc2)cs1)c1ccc(F)cc1	0%	4%	12µM*	9.3µM*
N#Cc1ccc(CN2CCN(C(=O)CCNS(=O)(=O)c3ccc(F)c(Cl)c3)CC2)cc1	-22%	-3%	-22%	?
Cc1cc(C)c(NC(=O)CSc2nnc(CNC(=O)c3ccco3)o2)c(C)c1	2%	1%	-20%	9.3µM*
O=C(CSc1nnc(COc2ccccc2F)n1-c1ccccc1)NCc1ccco1	40µM*	8%	?	·
O=C(Nc1ccc(S(=O)(=O)N2CCOCC2)cc1)c1ccccc1	11%	1%	-17%	-14%
CCOC(=O)N1CCC(Nc2c(Nc3ccc(F)cc3)c(=O)c2=O)CC1	4%	-4%	10µM*	?
CC(=O)Nc1ccc(NC(=O)CCn2nnc3ccccc32)cc1	7%	-1%	9.3µM*	-3%
O=C(NCC1CCCO1)c1cccc(S(=O)(=O)N2CCOCC2)c1 (stereo unspecified)	-22%	36%	9%	?
C=CCN(c1ccc(C(=O)NCCCn2ccnc2)cc1)S(C)(=O)=O	-5%	23%	6%	9.3µM*
C[C@]12CCC(=O)C=C1CC[C@@H]1[C@@H]2[C@@H](O)C[C@@]2(C)[C@H]1CC[C@]2(O)C(=O)COP(=O)(O)O	·	·	5%	7.6µM*
C/C(=N/NC(=O)c1cc(O)c(O)c(O)c1)c1ccc([N+](=O)[O-])cc1	?	0%	9.3µM*	33%
CS(=O)(=O)c1ncc(Cl)c(C(=O)N2CCN(c3cccc(Cl)c3)CC2)n1	3.5µM*	·	·	·
CCN(c1cc(C)cc(C)c1)S(=O)(=O)c1nnc(NC(=O)C(C)C)s1	-6%	0%	?	?
C[C@@H]1CCCCCCCCC(=O)OCCN(C(=O)OC(C)(C)C)[C@H](C)CCCCCCCCC(=O)OCCN(C(=O)OC(C)(C)C)[C@H](C)CCCCCCCCC(=O)OCCN1C(=O)OC(C)(C)C	·	0%	·	·
CC(/C=C/c1ccccc1)=N\Nc1nc2c(c(=O)[nH]c(=O)n2C)n1CCO	14µM*	1%	35%	-13%
CCC(=O)c1ccc(OCC(=O)OCC(=O)c2cc(C)n(C)c2C)cc1	-12%	3%	?	13µM*
CCC(CC)C(=O)Nc1cccc(-c2nc3cccnc3s2)c1C	-3%	·	·	·
O=C(Nc1c(C(=O)c2ccc(F)cc2)oc2ccccc12)c1cc(-c2ccccc2)on1	0%	·	·	·
Cc1occc1-c1nnc(SC(C)C(=O)Nc2ccccc2F)o1 (stereo unspecified)	3%	-5%	66%	-45%
CCOC(=O)c1cnc2ccccc2c1Nc1ccc2c(c1)OCCO2	5%	14%	4.1µM*	-1%
COc1ccc(OC)c(NC(=O)CNC(c2ccccc2)c2ccccc2)c1	28%	0%	12µM*	9.3µM*
COc1ccccc1CCN1CCCC(CN(C)CC(C)(C)CO)C1 (stereo unspecified)	-3%	-3%	2%	12µM*
O=C(NC1CCSC1=O)C1CC(=O)N(c2ccc(F)cc2)C1 (stereo unspecified)	4%	2%	20%	24%
COc1cc(Cl)c(C)cc1NC(=O)c1cc2ccc3cccnc3c2[nH]1	2%	·	·	·
Oc1c(/C=C/C=C/C=Nc2ccccc2)sc(=S)n1Cc1ccccc1	11µM*	-2%	-10%	2%
